Measurements reported in the supplement of paper PMC6555819.

system: RARa homodimer (NR concentration 270 nM); assay: PBM binding z-score (relative to random genomic background probes); higher = stronger binding; sequences stand for … in GC…GCGATTGACAGCGTAGAATGAAGG
How it was run: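 Ligand-free nuclear receptor dimers were applied to custom Agilent 4×180K protein-binding microarrays whose double-stranded probes carried direct-repeat seeds, single-nucleotide variants, half-site ablations and random human genomic background sequences in 34-nt variable regions. Incubation lasted 1 h. Binding z-scores were computed against the random background probes from regression-normalized fluorescence.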

Sequence	PBM binding z-score
ATCTCTAGGTGAAGTTCAGTGAAAGATCGATAGA	0.618
CCGACTGGGGCAGAAAGTTTACCATACCATCCGG	-0.166
ACAGACAGGTGATGAAGGTAACTAAGGCTATCAT	0.0422
GCATGTAGATCAAGGTTAAGAAAGACTAAGCTAA	-0.356
TCTTGTAGATCAACAGGAGGTCAAGAAAGATCGA	0.649
CTTGCTAGGTCAATGGTCAGCTAAAGCAGCTCGC	-0.394
TCGAGTAGGTTCGTCGGGGCATTCAGCCAACATA	-0.807
ATCTCTGGGTAACAAGTTCAGTGAAAGAGAGGAC	1.24
TAGCCCAGGTCAGATCGGGCCAGTATACGCTATA	-0.626
TGTCAAAGTTCAATGGTAACGTAAGTATCCACAC	1.11
CGAACGAGGGCATGAGTTGATAGCAAATGCCGAT	-0.431
CGTCCAAGGTCATAGGAGGTCAGGGAAGACAGAT	2.46
GCTGCTTGGTCAACTGATGGTCAGCTAAAGCTCG	-0.784
ATCTCTAGGAAACCAAGTTCAGTGAATGCCGAAC	1.12
CCTGCTAGGTCATGGTCATCTAATCTACAGTATG	0.16
TAGCCTATGTCATTGGGCCAGTATAGTACGCATC	-0.0402
CGAACTAGGTCAGAACAGGACACTGAAGGATGAT	0.452
GCTCGGAGGACAAGGTCAGATCTTTGTCCGTAGA	-0.579
AGAATGAGGTTATTACGATCAGGGAATTGCGGTC	1.21
TCATATACGTAAAAGGTGAAAGTCGGTGTGGTAA	1.88
CCTAGTGGGCCACGAAAGGTCATTGATTCAGTGA	0.966
TCTTGTAGTTCAATAGAGGTTAAGAAAGTGCGCT	0.814
